{
  "source": "PubChem BioAssay (NCATS)",
  "note": "Records with an inconclusive call do not appear. Where a call stands in place of a potency, no number is given. Values without a mark were called inactive. Calls of active or inactive are those of the source. The call rests on the fitted dose curve; tested in HEK293 reporter line.",
  "data": [
    {"assay": "qHTS for Inhibitors of the Functional Ribonucleoprotein Complex (vRNP) of Lassa (LASV) Arenavirus: LASV Primary Screen - GLuc reporter signal (AID 1347082); further: nearly all actives have a fitted effect of over 60% in size", "details": "LASV minigenome vRNP, Gaussia luciferase reporter; series mostly up to 57.5 µM", "values": [
      {"smiles": "COc1ccc(-c2coc3cc(OC)cc(O)c3c2=O)cc1", "Potency": "inactive"},
      {"smiles": "CC/C=C\\CCOC(=O)CCCCC", "Potency": "inactive"},
      {"smiles": "COc1cc(C2c3cc4c(c(O)c3CC3COC(=O)C32)OCO4)cc(OC)c1O", "note": "(stereo not given)", "Potency": "inactive"},
      {"smiles": "CN1CCc2cc3c(cc2C1)OCO3", "Potency": "inactive"},
      {"smiles": "CC(C)=CCC1=C(O)[C@](O)(CC=C(C)C)C(=O)C(C(=O)CC(C)C)=C1O", "Potency": "inactive"},
      {"smiles": "CC(C)NC(=O)NCCCCCCS(C)=O", "note": "(stereo not given)", "Potency": "inactive"},
      {"smiles": "C[C@@]12CC[C@H]3OC(=O)C=C3C1CC[C@@]13CC(CCC12)[C@](CO)(O[C@H]1O[C@H](CO)[C@@H](O)[C@H](O)[C@H]1O)C3", "note": "(stereo not given in full)", "Potency": "inactive"},
      {"smiles": "COC(=O)C1=CO[C@@H](OC2OC(CO)C(O)C(O)C2O)[C@@H]2C(CO)=CC[C@H]12", "note": "(stereo not given in full)", "Potency": "inactive"},
      {"smiles": "O=C(O)c1cc(N(Cc2ccccc2O)Cc2ccccc2O)ccc1O", "Potency": "inactive"},
      {"smiles": "COc1c(-c2ccc(O)cc2)oc2cc(O)cc(O)c2c1=O", "Potency": "inactive"},
      {"smiles": "COc1ccc([C@H]2c3cc(OC)c(OC)cc3C[C@@H](C)[C@@H]2C)cc1OC", "Potency": "inactive"},
      {"smiles": "CC(O)C1C(=O)N2C(C(=O)O)=C(SC3CNC(C(=O)N(C)C)C3)C(C)C12", "note": "(stereo not given)", "Potency": "inactive"},
      {"smiles": "C[N+](C)(C)C[C@H](O)CC(=O)[O-]", "Potency": "inactive"},
      {"smiles": "C/C=C(/CC[C@@H](C)[C@H]1CC[C@H]2C3=CC[C@H]4[C@H](C)[C@@H](O)CC[C@]4(C)[C@H]3CC[C@]12C)C(C)C", "Potency": "inactive"},
      {"smiles": "O=C(OCCc1ccccc1)c1ccccc1", "Potency": "inactive"},
      {"smiles": "O=C1N[C@@H](Cc2c[nH]c3ccccc23)C(=O)N[C@H]1Cc1c[nH]c2ccccc12", "Potency": "inactive"},
      {"smiles": "O=C(O)CCC[C@H](O)\\C=C/C=C/C=C/[C@H](O)C/C=C\\CCCCCO", "activity change, negative = inhibition": "12% [at 0.757 µM]"},
      {"smiles": "CC[C@@H]1C=C(C)C[C@H](C)C[C@H](OC)[C@H]2O[C@@](O)(C(=O)C(=O)N3CCCC[C@@H]3C(=O)O[C@H](C(C)=C[C@@H]3CC[C@H](Cl)[C@H](OC)C3)[C@H](C)[C@@H](O)CC1=O)[C@H](C)C[C@H]2OC", "Potency": "inactive"},
      {"smiles": "COc1cc(OC)c2c(-c3ccccc3)cc(=O)oc2c1", "Potency": "inactive"},
      {"smiles": "CC[C@H]1NC(=O)[C@@H](NC(=O)c2ncccc2O)[C@@H](C)OC(=O)[C@H](c2ccccc2)NC(=O)[C@@H]2CC(=O)CCN2C(=O)[C@H](Cc2ccccc2)N(C)C(=O)[C@@H]2CCCN2C1=O", "Potency": "inactive"},
      {"smiles": "CC(c1c(O)c2ccccc2[nH]c1=O)C1(C)CCC(O)C(C)(C)O1", "note": "(stereo not given)", "Potency": "inactive"},
      {"smiles": "CC12C=CC(=O)C=C1CCC1C2CCC2(C)C(C(=O)CO)CCC12", "note": "(stereo not given)", "Potency": "inactive"},
      {"smiles": "COc1ccc(C2Sc3ccccc3N(CCN(C)C)C(=O)C2OC(C)=O)cc1", "note": "(stereo not given)", "Potency": "inactive"},
      {"smiles": "Cc1cc2c(c(CO)c1CCO)C(=O)[C@@H](C)[C@@H]2O", "Potency": "inactive"},
      {"smiles": "COC(=O)c1ccccc1OC", "Potency": "inactive"},
      {"smiles": "CCOC(=O)c1ccccc1", "Potency": "inactive"},
      {"smiles": "O=C(O)[C@@H]1Cc2c([nH]c3ccccc23)C2CCC(=O)N21", "note": "(stereo not given in full)", "Potency": "inactive"},
      {"smiles": "CO[C@H]1/C=C\\O[C@@]2(C)Oc3c(C)c(O)c4c(O)c(c5c(nc6cc(C)ccn65)c4c3C2=O)NC(=O)C(C)=CC=C[C@H](C)[C@H](O)[C@@H](C)[C@@H](O)[C@@H](C)[C@H](OC(C)=O)[C@H]1C", "Potency": "inactive"},
      {"smiles": "Cn1cnc2c(ncn2[C@@H]2O[C@H](CO)[C@@H](O)[C@H]2O)c1=N", "Potency": "inactive"},
      {"smiles": "CC1(C)C[C@H]2C3=CCC4[C@@]5(C)CC[C@H](O)C(C)(C)C5CC[C@@]4(C)[C@]3(C)[C@@H](O)[C@@H](O)[C@@]2(CO)[C@@H](O)[C@@H]1O", "note": "(stereo not given in full)", "Potency": "inactive"},
      {"smiles": "CC/C=C\\CCOC(C)OCC", "note": "(stereo not given)", "Potency": "inactive"},
      {"smiles": "CC(=O)OC[C@]12CCC(C)=C[C@H]1O[C@@H]1[C@H](O)[C@@H](OC(C)=O)[C@@]2(C)[C@]12CO2", "Potency": "inactive"},
      {"smiles": "OC1O[C@H](c2ccc3c(c2)OCO3)[C@H]2CO[C@H](c3ccc4c(c3)OCO4)[C@@H]12", "note": "(stereo not given in full)", "Potency": "inactive"},
      {"smiles": "CCc1cc(C(C)=NOCc2ccc(C3CCCCC3)c(C(F)(F)F)c2)ccc1CN1CC(C(=O)O)C1", "Potency": "inactive"},
      {"smiles": "CCCCCCCCCCCCCC[C@@H](O)[C@@H](O)[C@@H](N)CO", "Potency": "inactive"},
      {"smiles": "COC(=O)c1cc2c([nH]c3ccccc32)c(C)n1", "Potency": "inactive"},
      {"smiles": "OC[C@H]1O[C@@H](O[C@H]2[C@@H](O)[C@@](O)(CO)O[C@@H]2CO)[C@H](O)[C@@H](O)[C@@H]1O", "Potency": "inactive"},
      {"smiles": "CC1(C)CCC[C@]2(C)[C@H]3CCO[C@]3(C)CC[C@@H]12", "Potency": "inactive"},
      {"smiles": "COC(=O)CC1[C@@]2(C)C[C@]34OC5(C)OC6(C7CC(=O)OC(c8ccoc8)[C@]7(C)CCC6(O5)[C@]13C)C(OC(C)=O)[C@]4(OC(C)=O)C2OC(C)=O", "note": "(stereo not given in full)", "Potency": "inactive"},
      {"smiles": "CC/C=C\\CCCCCCCCCCOC(C)=O", "Potency": "inactive"}
    ]}
  ]
}
